PubChem BioAssay AID651640 (Broad Institute, 2012)
Screen size: about 350,000 compounds; about 6,000 (1.7%) were called active. Not shown: some 5% with an inconclusive outcome. The sample holds actives, similar compounds and a random draw of the others, so the mix is not that of the screen. A number with no mark means an inactive call. Rule as the data show it: active = CPE inhibition above about 20% (passing the limit was not always enough); inconclusive = no clear call, values can overlap the other calls; tested in BHK-21 cells.

assay: protection of cells from dengue 2 killing – plate reader, single concentration, primary screen (AID 651640); settings: DENV2-infected cells, cytopathic effect rescue, at 9.99 µM, hits give high values;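 also: 0% = median of neutral control wells and 100% = median of positive control wells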

| SMILES | CPE inhibition |
| --- | --- |
| C=CCOc1ccccc1CNn1c(C)n[nH]c1=S | 25.4% (active) |
| COc1ccc(S(=O)(=O)N(C)C[C@H]2Oc3c(NC(=O)CCCCCC(=O)Nc4ccccc4N)cccc3C(=O)N([C@H](C)CO)C[C@H]2C)cc1 | -2.7% |
| CCC1(CC)NC(=O)N(Cc2nc3ccccc3s2)C1=O | -2.84% |
| OC[C@H]1[C@@H](c2ccc(/C=C/c3ccccc3)cc2)[C@H]2CN(Cc3cccnc3)CCCCN21 | 23.8% (active) |
| CN1c2ccc(Br)cc2[C@@H]2[C@@H](CCN2C(=O)Cc2ccccc2)[C@@H]1CO | 0.742% |
| Cn1cnc(S(=O)(=O)N2C[C@H](O)COC[C@@H]3O[C@H](CC(=O)NCc4cccc(F)c4)CC[C@H]32)c1 | -0.815% |
| C[C@H](CO)N1C[C@H](C)[C@H](CN(C)S(C)(=O)=O)Oc2ccc(NC(=O)c3ccncc3)cc2CC1=O | -1.49% |
| CC(C)CC#Cc1ccc([C@H]2[C@H]3CN(C(=O)CN4CCOCC4)CC(=O)N3[C@H]2CO)cc1 | -1.35% |
| CC1C(=O)N(Cc2cn(Cc3ccco3)nn2)CCS(=O)(=O)N1Cc1ccc(-c2cccc(CO)c2)cc1 (centres undefined) | -5.64% |
| CCC(CC)COC(=O)C1=C(C)NC(=O)NC1c1ccc([N+](=O)[O-])cc1 (centres undefined) | 4.17% |
| COc1ccc(-c2cnc3c(c2)C(=O)N([C@H](C)CO)C[C@@H](C)[C@H](CN(C)C(=O)Cc2ccncc2)O3)cc1 | -3.69% |
| CN(C)C(=O)c1ccc(-c2ccc([C@H]3[C@@H](CO)N4C(=O)CN(C(=O)CC5CC5)C[C@@H]34)cc2)cc1 | -1.06% |
| CCCC#Cc1ccc([C@@H]2[C@H](CO)N3CCCCN(S(=O)(=O)c4ccccc4F)C[C@@H]23)cc1 | -29.1% |
| O=C(NCc1ccccc1)C1CNCC(C(=O)NCc2ccccc2)C1 (centres undefined) | -5.52% |
| COc1ccc(CNC(=O)C2CC(c3ccc(C(F)(F)F)cc3)=NO2)cc1 (centres undefined) | 87.8% (active) |
| O=C(Nc1ccccc1)N1C[C@H]2[C@@H](c3ccccc31)[C@@H](CO)N2Cc1cocn1 | -3.04% |
| Cc1noc(C)c1S(=O)(=O)Nc1ccc2c(c1)C(=O)N([C@@H](C)CO)C[C@@H](C)[C@@H](CN(C)C)O2 | 1.2% |
| COc1ccc(OC)c(C(C)NC(=S)Nc2ccc(S(=O)(=O)Nc3ncccn3)cc2)c1 (centres undefined) | 49.8% (active) |
| O=C(NC[C@@H]1[C@H](c2ccccc2)[C@H](CO)N1CC1CCCC1)c1cccnc1 | 54.5% (active) |
| CC(=O)N1C[C@@H]2[C@H](c3ccccc31)[C@H](CO)N2Cc1ccc(Cl)cc1 | 16.8% |
| O=C(NCC1CC1)[C@@H]1[C@@H](CO)[C@@H]2Cn3c(ccc(-c4ccccc4)c3=O)[C@H]1N2Cc1nccs1 | -2.52% |
| COCC(=O)N1[C@H](CO)[C@H](c2ccccc2C2=CCCCC2)[C@@H]1C#N | 5.95% |
| C[C@H](CO)N1C[C@H](C)[C@@H](CN(C)S(=O)(=O)c2cccs2)OCc2ccccc2-c2ccccc2C1=O | 0.48% |
| COCC(=O)N1[C@H](CO)[C@@H](c2ccccc2)[C@H]1CN(C)C(=O)c1ccncc1 | -13.8% |
| O=S(=O)(c1ccc(F)cc1)N1CCCCN2[C@H](CO)[C@@H](c3ccc(C#CC4CCCC4)cc3)[C@H]2C1 | -3.13% |

| SMILES | CPE inhibition |
| --- | --- |
| O=C(C[C@@H]1CC[C@@H](NC(=O)CC2CC2)[C@H](CO)O1)NCc1ccc(-c2ccccc2)cc1 | 2.21% |
| Cc1ccc(CN2CCCOCCS2(=O)=O)cc1 | 40.2% (active) |
| COc1ccc(NC(=O)N(C)C[C@H]2OCCCC[C@@H](C)Oc3ccc(NC(=O)c4ccncc4)cc3C(=O)N([C@@H](C)CO)C[C@H]2C)cc1 | 4.05% |
| CO[C@@H]1CN(C)C(=O)c2ccc(NC(=O)c3ccc(F)cc3)cc2OC[C@H](C)N(C(=O)c2ccc(F)cc2)C[C@@H]1C | -1.44% |
| Cc1noc(C)c1S(=O)(=O)Nc1ccc2c(c1)C(=O)N([C@@H](C)CO)C[C@H](C)[C@H](CN(C)C(=O)Nc1ccc(C(F)(F)F)cc1)O2 | -2.38% |
| CCOC(=O)/C=C/c1ccccc1O | -9.35% |
| COC(=O)C1=C(C)N(Cc2cccc(C(F)(F)F)c2)C(=NCc2ccccc2)NC1c1ccc(Cl)cc1 (centres undefined) | 27.3% (active) |
| Nc1ncnc2c1ncn2[C@@H]1O[C@H](C(=O)N[C@@H](CCc2ccccc2)C(=O)N2CCCN(Cc3cccs3)CC2)[C@@H](O)[C@H]1O | -8.03% |
| O=C(C[C@H]1CC[C@H]2[C@@H](COC[C@@H](O)CN2C(=O)c2ccc3c(c2)OCO3)O1)NC1Cc2ccccc2C1 | 32.6% (active) |
| COc1ccccc1CNC(=O)C[C@H]1CC[C@@H](NC(=O)CN(C)C)[C@@H](CO)O1 | -1.02% |
| C[C@@H]1CN([C@@H](C)CO)C(=O)c2cccc(NC(=O)c3ccc(-c4nccs4)cc3)c2O[C@H]1CN(C)Cc1ccc(Cl)c(Cl)c1 | -8.98% |
| CC(=O)N1C[C@@H]2[C@H](c3ccccc31)[C@H](CO)N2C(=O)Nc1ccc(F)cc1 | -5.97% |
| O=C(C[C@@H]1CC[C@@H]2[C@H](COC[C@H](O)CN2C(=O)c2ccc3c(c2)OCO3)O1)NC1CCCC1 | -0.397% |
| C[C@@H]1CCCCO[C@H](CN(C)C(=O)Nc2ccc(C(F)(F)F)cc2)[C@H](C)CN([C@H](C)CO)C(=O)c2cc(NC(=O)Nc3ccc(C(F)(F)F)cc3)ccc2O1 | 2.81% |
| COc1ccc2c3c(n(C)c2c1)[C@@H](CO)N(CC1CC1)CC31CN(C(=O)Nc2c(C)noc2C)C1 | 7.58% |
| COc1cccc(S(=O)(=O)N[C@H]2CC[C@@H](CC(=O)NCc3ccc(F)cc3)O[C@@H]2CO)c1 | 2.23% |
| O=C(Cc1cccnc1)N[C@H]1CC[C@H](CCn2cc(-c3ccccc3F)nn2)O[C@H]1CO | 20% (active) |
| C[C@@H]1CN([C@@H](C)CO)C(=O)c2cc(NC(=O)Nc3cccc4ccccc34)ccc2O[C@@H]1CN(C)Cc1ccc(-c2ccccc2)cc1 | 6.66% |
| Cc1cccc([C@H]2[C@@H]3C=CC[C@@H](C)[C@@H]3C(=O)N2Cc2ccccc2)c1 | -1.21% |
| CO[C@H]1CN(C)C(=O)c2ccc(NC(=O)Nc3ccc(Cl)cc3)cc2OC[C@H](C)N(C(=O)Nc2c(C)noc2C)C[C@@H]1C | 1.51% |
| COc1ccc(NC(=O)Nc2ccc3c(c2)C(=O)N([C@@H](C)CO)C[C@H](C)[C@H](CN(C)S(=O)(=O)c2ccccc2)OCCCC[C@@H](C)O3)cc1 | 0.841% |
| O=C(OCc1ccccc1)N1CCC2CC1c1ccc(-c3ccc4c(c3)OCO4)cc12 (centres undefined) | 59.5% (active) |
| C[C@H](CO)N1C[C@H](C)[C@H](CN(C)C(=O)Nc2ccc(C(F)(F)F)cc2)OCCCC[C@H](C)Oc2ccc(NC(=O)C3CCCCC3)cc2C1=O | 21.9% (active) |
| C[C@H](CO)N1C[C@H](C)[C@@H](CN(C)S(=O)(=O)c2ccccc2)Oc2ccc(NC(=O)Nc3ccc(F)cc3)cc2CC1=O | 13.5% |
